Normalised cell viability data for 35 compounds are collected here from the supplement of paper PMC6609913.

Where a name gives a salt, the structure may show the parent alone. ± gives the standard deviation of the averaged measurements. The full ranking holds about 1,300 compounds; the median of “normalised cell viability” is about 1, and the lowest 2% start at about 0.14. What follows is part of a selection rich in the lowest values, with near analogues and random picks from the rest.

This test concerns V-C8 (BRCA2-deficient hamster cells). Briefly: normalised cell viability (fraction of plate median); higher = more viable cells (less toxic). The conditions noted are these: 5 µM. The method, boiled down: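 Hamster V-C8 cells with and without restored BRCA2 were exposed in 96-well plates to library drugs at 5 μM for 3 days (screen 1) or 6 days (screen 2). Cell viability was scored by resazurin assay, then median-plate normalised, averaging triplicate wells.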

As for `C[C@@]1(O)CCOC(=O)C1` [Mevalonic-D, L acid lactone], the normalised cell viability turned out to be 1.12 ± 0.05 (treatment time: 3 days) and 1.05 ± 0.18 (treatment time: 6 days).
For the compound `CO[C@H]1/C=C/O[C@@]2(C)Oc3c(C)c(O)c4c(O)c(c5c(nc6cc(C)ccn65)c4c3C2=O)NC(=O)/C(C)=C\C=C\[C@H](C)[C@H](O)[C@@H](C)[C@@H](O)[C@@H](C)[C@H](OC(C)=O)[C@@H]1C` [Rifaximin], the normalised cell viability amounted to 0.964 ± 0.023 (treatment time: 3 days) and 0.928 ± 0.017 (treatment time: 6 days).
In the case of `CCN(CC)C(=O)Nc1ccc(OCC(O)CNC(C)(C)C)c(C(C)=O)c1` (stereo not given) [Celiprolol HCl], the normalised cell viability is, setting by setting: (treatment time: 3 days) 1.13 ± 0.12; (treatment time: 6 days) 0.988 ± 0.031.
For `CCN(CC)CCOc1ccc(C(=C(Cl)c2ccccc2)c2ccccc2)cc1` [Clomiphene citrate (Z,E)], in that order: 0.142 ± 0.002 and 0.118 ± 0.011.
For `NS(=O)(=O)Cc1noc2ccccc12` [Zonisamide], in that order: 1.01 ± 0.036 and 1.03 ± 0.065.
For `COCC1=C(C(=O)OC(C)OC(=O)OC(C)C)N2C(=O)[C@@H](NC(=O)/C(=N\OC)c3csc(N)n3)[C@H]2SC1` (stereo not given in full) [Cefpodoxime proxetil], in that order: 1.18 ± 0.025 and 1.06 ± 0.086.
As to `CC[N+](CC)(CC(=O)Nc1c(C)cccc1C)Cc1ccccc1` [Denatonium benzoate], the normalised cell viability is 1.01 ± 0.031 (treatment time: 3 days) and 1.07 ± 0.019 (treatment time: 6 days).
For `NC[C@@H]1O[C@@H](O[C@H]2[C@H](O)[C@@H](O[C@H]3O[C@H](CO)[C@@H](O)[C@H](N)[C@H]3O)[C@H](N)C[C@@H]2N)[C@@H](O)[C@H](O)[C@H]1O` [Kanamycin A sulfate], in that order: 0.965 ± 0.052 and 1.04 ± 0.02.
For `C[C@H](O)C(=O)Nc1c(I)c(C(=O)NC(CO)CO)c(I)c(C(=O)NC(CO)CO)c1I` [Iopamidol], in that order: 0.952 ± 0.093 and 1.09 ± 0.06.
For `Clc1ccc(CCC(Cn2ccnc2)Sc2c(Cl)cccc2Cl)cc1` (stereo not given) [Butoconazole nitrate], in that order: 0.839 ± 0.015 and 0.801 ± 0.028.
Consider `NCCCC(O)(P(=O)(O)O)P(=O)(O)O` [Alendronate sodium], for which the normalised cell viability was 0.709 ± 0.1 (treatment time: 3 days) and 0.515 ± 0.033 (treatment time: 6 days).
For `O=C1CN2Cc3c(ccc(Cl)c3Cl)N=C2N1` [Anagrelide], in that order: 1.01 ± 0.077 and 1.03 ± 0.054.
For `CC(C(=O)O)c1ccc(N2Cc3ccccc3C2=O)cc1` (stereo not given) [Indoprofen], in that order: 1.012 ± 0.0016 and 1.08 ± 0.013.
`Nc1ccc(O)c(C(=O)O)c1` [Mesalamine]: the normalised cell viability was determined as 1.09 ± 0.028 (treatment time: 3 days) and 1.14 ± 0.27 (treatment time: 6 days).
The compound `COc1cc(NS(=O)(=O)c2ccc(N)cc2)ncn1` [Sulfamonomethoxine] returned a normalised cell viability (treatment time: 3 days) of 1.02 ± 0.057 and a normalised cell viability (treatment time: 6 days) of 1.05 ± 0.031.
For `CC(C)n1c(/C=C/C(O)CC(O)CC(=O)O)c(-c2ccc(F)cc2)c2ccccc21` (stereo not given) [Fluvastatin sodium salt], in that order: 0.121 ± 0.0047 and 0.156 ± 0.004.
For `Nc1cc(-c2ccncc2)c[nH]c1=O` [Amrinone], in that order: 0.938 ± 0.029 and 0.951 ± 0.018.
For `Nc1ccc(S(=O)(=O)Nc2ccnn2-c2ccccc2)cc1` [Sulfaphenazole] the same measures were 1.01 ± 0.011 and 1.03 ± 0.031.
For the compound `COC(=O)N/N=C/c1c[n+]([O-])c2ccccc2[n+]1[O-]` [Carbadox], the normalised cell viability is, setting by setting: (treatment time: 3 days) 0.69 ± 0.18; (treatment time: 6 days) 0.549 ± 0.029.
For `CC[C@H](C)[C@H](N)C1=N[C@H](C(=O)N[C@@H](CC(C)C)C(=O)N[C@H](CCC(=O)O)C(=O)N[C@H](C(=O)N[C@H]2CCCCNC(=O)[C@H](CC(N)=O)NC(=O)[C@@H](CC(=O)O)NC(=O)[C@H](Cc3cnc[nH]3)NC(=O)[C@@H](Cc3ccccc3)NC(=O)[C@H]([C@@H](C)CC)NC(=O)[C@@H](CCCN)NC2=O)[C@@H](C)CC)CS1` [Bacitracin], in that order: 1.05 ± 0.02 and 0.983 ± 0.061.
For `Nc1nc(=O)[nH]cc1F` [Flucytosine], in that order: 1.06 ± 0.02 and 0.987 ± 0.025.
For `NNc1nncc2ccccc12` [Hydralazine hydrochloride] the same measures were 0.9847 ± 0.0028 and 1.03 ± 0.027.
Take `CC(=O)N1CCN(c2ccc(OCC3COC(Cn4ccnc4)(c4ccc(Cl)cc4Cl)O3)cc2)CC1` (stereo not given) [Ketoconazole]: the normalised cell viability is, setting by setting: (treatment time: 3 days) 0.8 ± 0.022; (treatment time: 6 days) 0.898 ± 0.028.
For `C=C[C@H]1CN2CC[C@H]1C[C@@H]2[C@@H](O)c1ccnc2ccc(OC)cc12` [Quinidine hydrochloride monohydrate], in that order: 0.997 ± 0.0082 and 0.876 ± 0.16.
For `OC[C@H]1O[C@@H](Oc2ccc(O)cc2)[C@H](O)[C@@H](O)[C@@H]1O` [Arbutin] the same measures were 1.05 ± 0.026 and 1.03 ± 0.058.
Compound `C=C(CC)C(=O)c1ccc(OCC(=O)O)c(Cl)c1Cl` [Ethacrynic acid] displayed a normalised cell viability (treatment time: 3 days) of 1.08 ± 0.038 and a normalised cell viability (treatment time: 6 days) of 1.01 ± 0.048.
For `C1CCC(C(CC2CCCCN2)C2CCCCC2)CC1` (stereo not given) [Perhexiline maleate] the same measures were 0.126 ± 0.011 and 0.109 ± 0.0083.
For `COc1ccc(CN2CCN(C(c3ccc(F)cc3)c3ccc(F)cc3)CC2)c(OC)c1OC` [Lomerizine hydrochloride], in that order: 0.881 ± 0.042 and 0.799 ± 0.035.
With `Cc1ccc(S(=O)(=O)NC(=O)NN2CC3CCCC3C2)cc1` (stereo not given) [Gliclazide], the normalised cell viability stood at 1.04 ± 0.049 (treatment time: 3 days) and 0.979 ± 0.091 (treatment time: 6 days).
Consider `CN(C)CCOc1ccc(/C(=C(/CCCl)c2ccccc2)c2ccccc2)cc1` [Toremifene], for which the normalised cell viability runs as follows: (treatment time: 3 days) 0.716 ± 0.067; (treatment time: 6 days) 0.875 ± 0.052.
For `Clc1ccc(COC(Cn2ccnc2)c2ccc(Cl)cc2Cl)cc1` (stereo not given) [Econazole nitrate] the same measures were 0.938 ± 0.028 and 0.98 ± 0.023.
For the compound `Cc1cc(/C=C/c2ccc3cc(N(C)C)ccc3[n+]2C)c(C)n1-c1ccccc1` [Pyrvinium pamoate], the normalised cell viability reads like this: (treatment time: 3 days) 0.132 ± 0.0063; (treatment time: 6 days) 0.172 ± 0.012.
For `CC(C)(C(=O)O)c1ccc(C(O)CCCN2CCC(C(O)(c3ccccc3)c3ccccc3)CC2)cc1` (stereo not given) [Fexofenadine HCl], in that order: 1.09 ± 0.02 and 1.04 ± 0.046.
For `Clc1ccc(C(Cn2ccnc2)OCc2ccsc2Cl)c(Cl)c1` (stereo not given) [Tioconazole] the same measures were 0.97 ± 0.046 and 0.966 ± 0.059.
Regarding `C=CC1=C(C(=O)O)N2C(=O)[C@@H](NC(=O)/C(=N\O)c3csc(N)n3)[C@H]2SC1` [Cefdinir], the normalised cell viability reads like this: (treatment time: 3 days) 1.016 ± 0.0043; (treatment time: 6 days) 1.01 ± 0.06.
